The record followed here is PubChem BioAssay AID1069 (NMMLSC, 2008).

The structures appear in SMILES notation. The source made the active and inactive calls.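 Rule for the calls: active = high combined rank on largest and smallest cell-count-weighted shift across three tests, rank score above 45, floors 50 and 25 (some results past the limit were not filed as active); inactive = the rest.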

A short description of the test: LNCaP granularity increase inducers, single-point recheck – cell-based, side scatter shift, flow cytometry, confirmation (AID 1069).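 Note: LNCaP human prostate cancer cells in low-serum medium with charcoal-stripped FBS; percent of cells with raised granularity gated so DMSO controls show 10%.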 The note with it: LNCaP differentiation, 4 d, stronger effect = higher value.

For `CCOC(=O)CSc1nnc(CNC(=O)c2ccccc2OC)n1-c1ccc(OC)cc1`, the side scatter shift runs as follows: (at 100 µM) 11.3% (inactive); (side scatter shift, at 10 µM) 4.3%.

As to `COC(=O)c1ccccc1S(=O)(=O)N(Cc1cc2cc3c(cc2[nH]c1=O)OCO3)C1CCCCC1`, the side scatter shift was 50% (inactive) (at 100 µM) and 8.05% (side scatter shift, at 10 µM).

For `CCOC(=O)C1=C(O)CCn2c1nc1ccccc12`, the side scatter shift (at 100 µM) is 18% (inactive) and the side scatter shift (side scatter shift, at 10 µM) is 3.3%.

With `COc1ccc(CCNC(=O)C2CCCN(Cc3nc(-c4ccccc4C)oc3C)C2)cc1OC` (configuration not stated), the side scatter shift is, setting by setting: (at 100 µM) 25% (inactive); (side scatter shift, at 10 µM) 5.4%.

Turning to `N=c1c(C(=O)NC2CCCC2)cc2c(=O)n3ccccc3nc2n1C1CCCC1`, the side scatter shift (at 100 µM) was 16.7% (inactive) and the side scatter shift (side scatter shift, at 10 µM) was 7.85%.

As for `CCCCCn1c(=N)n(CC(O)COc2ccccc2OC)c2ccccc21` (configuration not stated), the side scatter shift by setting is: (at 100 µM) 15% (inactive); (side scatter shift, at 10 µM) 25.1%.

Take `COc1cccc(Oc2cnc(N)nc2-c2ccc(OC)cc2O)c1`: the side scatter shift is 22.2% (inactive) (at 100 µM) and 6.3% (side scatter shift, at 10 µM).

On to `COc1ccc(N2CCN(CCCNC(=O)C3(S(=O)(=O)c4ccc(Cl)cc4)CC3)CC2)cc1`, for which the side scatter shift was 26.9% (inactive) (at 100 µM) and 2.45% (side scatter shift, at 10 µM).

For the compound `CN(C)CCCN1c2ccccc2CCc2ccc(Cl)cc21`, the side scatter shift was 20.9% (active) (at 100 µM) and 48.4% (side scatter shift, at 10 µM).

With `COc1ccc(-c2cc(-c3ccc(F)cc3)nc(N3CCN(C)CC3)n2)cc1`, the side scatter shift reads like this: (at 100 µM) 33.3% (inactive); (side scatter shift, at 10 µM) 14.8%.

For the compound `Oc1c(CN2CCCCC2)cc(COCc2ccccc2)c2cccnc12`, the side scatter shift (at 100 µM) was 5.7% (active) and the side scatter shift (side scatter shift, at 10 µM) amounted to 51.2%.

In the case of `O=S(=O)(Nc1cccc2ncccc12)c1cccs1`, the side scatter shift was 14.3% (inactive) (at 100 µM) and 5.95% (side scatter shift, at 10 µM).

Consider `O=C(Cn1cc2c(n1)CCCC2)NCCCN1CCN(c2ccccc2F)CC1`, for which the side scatter shift was 56.4% (active) (at 100 µM) and 4.95% (side scatter shift, at 10 µM).

In the case of `Nc1ccc(-c2nc3c(Cl)c(N)ccc3[nH]2)cc1`, the side scatter shift runs as follows: (at 100 µM) 20.2% (inactive); (side scatter shift, at 10 µM) 4.7%.

With `COc1cc(C2C3=C(Nc4ncnn42)c2ccccc2CC3)cc(OC)c1OC` (configuration not stated), the side scatter shift is 11.2% (inactive) (at 100 µM) and 4.5% (side scatter shift, at 10 µM).

As for `COc1ccc2nc3oc(C(=O)NCc4cccs4)cc3cc2c1`, the side scatter shift runs as follows: (at 100 µM) 3.9% (inactive); (side scatter shift, at 10 µM) 3.9%.

For `Cn1c(C(=O)NCCC2=CCCCC2)cc2c(=O)n3ccccc3nc21`, the side scatter shift is 11.5% (inactive) (at 100 µM) and 5.75% (side scatter shift, at 10 µM).

Take `Cc1ccccc1-c1nc(CN2CCCC(C(=O)NCc3cccnc3)C2)c(C)o1` (configuration not stated): the side scatter shift is 13.7% (inactive) (at 100 µM) and 7.35% (side scatter shift, at 10 µM).

On to `CCCCC(=O)NCCc1ccc(S(N)(=O)=O)cc1`, for which the side scatter shift runs as follows: (at 100 µM) 12.6% (inactive); (side scatter shift, at 10 µM) 11.9%.

`Cc1oc(-c2ccc(Cl)cc2)nc1CN1CCC(C(=O)NCc2ccco2)CC1`: the side scatter shift by setting is: (at 100 µM) 37.1% (inactive); (side scatter shift, at 10 µM) 9.6%.

As for `O=C(Cn1c(=O)[nH]c2ccsc2c1=O)NC1CCCCCC1`, the side scatter shift runs as follows: (at 100 µM) 2.5% (inactive); (side scatter shift, at 10 µM) 5.85%.

Consider `O=C(NCCCN1CCN(c2ccc(F)cc2)CC1)c1cccc(N2CCCC2=O)c1`, for which the side scatter shift by setting is: (at 100 µM) 51.9% (active); (side scatter shift, at 10 µM) 13.7%.

Regarding `Cc1oc(-c2ccc(Cl)cc2)nc1CN1CCCC(C(=O)NCCCN2CCOCC2)C1` (configuration not stated), the side scatter shift reads like this: (at 100 µM) 42.9% (inactive); (side scatter shift, at 10 µM) 16.6%.

As to `CC(C)N1CCC2(CC1)N=C(c1ccc3c(c1)OCO3)CC(c1cc(Cl)ccc1O)N2` (configuration not stated), the side scatter shift was 26.1% (inactive) (at 100 µM) and 18.8% (side scatter shift, at 10 µM).

With `Nc1ccccc1NC(=O)c1ccccc1N`, the side scatter shift (at 100 µM) is 5.9% (inactive) and the side scatter shift (side scatter shift, at 10 µM) is 2.1%.

As to `CCOc1ccccc1NC(=O)CCC(=O)O`, the side scatter shift is, setting by setting: (at 100 µM) 6.7% (inactive); (side scatter shift, at 10 µM) 6.85%.

Regarding `COc1ccccc1N1CCN(C(=O)CCn2c(=O)[nH]c3ccsc3c2=O)CC1`, the side scatter shift is 19.4% (inactive) (at 100 µM) and 1.7% (side scatter shift, at 10 µM).

`CCN1C(=O)OC2(CCCCC2)C1(C)O` (configuration not stated): the side scatter shift (at 100 µM) was 10.4% (inactive) and the side scatter shift (side scatter shift, at 10 µM) amounted to 12.7%.

For `Cc1oc(-c2ccc(Cl)cc2)nc1CN1CCC(C(=O)NCCCN2CCOCC2)CC1`, the side scatter shift is, setting by setting: (at 100 µM) 41.7% (inactive); (side scatter shift, at 10 µM) 27.7%.

Consider `O=C(CCN1C(=O)COc2ccccc21)NCCCN1CCN(c2ccccc2F)CC1`, for which the side scatter shift is 21% (inactive) (at 100 µM) and 4.4% (side scatter shift, at 10 µM).

As to `Cc1oc(-c2ccccc2F)nc1CN1CCC(C(=O)NCc2ccco2)CC1`, the side scatter shift runs as follows: (at 100 µM) 23.3% (inactive); (side scatter shift, at 10 µM) 3%.

Take `Cn1nc(-c2ccc(Cl)cc2)c2cc(C(=O)NCCN3CCOCC3)sc21`: the side scatter shift (at 100 µM) was 30% (inactive) and the side scatter shift (side scatter shift, at 10 µM) was 5.2%.

For the compound `CC1CCCCN1CCNC(=O)c1cc2c(-c3ccccc3F)nn(C)c2s1` (configuration not stated), the side scatter shift is, setting by setting: (at 100 µM) 42.4% (inactive); (side scatter shift, at 10 µM) 19.9%.

`COc1ccc(Cl)c(N2CCN(CCCNC(=O)Nc3ccc(C)cc3)CC2)c1`: the side scatter shift is, setting by setting: (at 100 µM) 26.3% (inactive); (side scatter shift, at 10 µM) 12%.

Regarding `O=C(NCCCN1CCN(c2ccccc2F)CC1)C1CCC(=O)N1C1CCCCC1` (configuration not stated), the side scatter shift is, setting by setting: (at 100 µM) 8% (inactive); (side scatter shift, at 10 µM) 4.05%.

On to `Cc1cccc(-c2nc(CN3CCCC(C(=O)NC4CCC(C)CC4)C3)c(C)o2)c1` (configuration not stated), for which the side scatter shift by setting is: (at 100 µM) 40% (inactive); (side scatter shift, at 10 µM) 5.9%.

Turning to `CCCCOC(=O)Nc1cc(C(=O)OC)ccc1C(=O)OC`, the side scatter shift was 21% (inactive) (at 100 µM) and 1.25% (side scatter shift, at 10 µM).

Consider `Cc1ccccc1-c1nc(CN2CCCC(C(=O)NCCCN3CCOCC3)C2)c(C)o1` (configuration not stated), for which the side scatter shift (at 100 µM) is 72.4% (active) and the side scatter shift (side scatter shift, at 10 µM) amounted to 12.8%.

Regarding `Cc1cc(N2CCN(C)CC2)nc2ccc(NC(=O)c3ccc(Br)o3)cc12`, the side scatter shift reads like this: (at 100 µM) 0% (active); (side scatter shift, at 10 µM) 56.4%.

`O=c1cc(N2CCc3ccccc3C2)[nH]c(=O)n1C1CCCCC1`: the side scatter shift is, setting by setting: (at 100 µM) 16.8% (inactive); (side scatter shift, at 10 µM) 5.9%.

In the case of `COc1ccccc1NC(=O)c1nc[nH]c1C(=O)Nc1ccccc1OC`, the side scatter shift (at 100 µM) is 50.5% (inactive) and the side scatter shift (side scatter shift, at 10 µM) came to 5.65%.
